Reference: PubChem BioAssay (NCATS)
Records with an inconclusive call do not appear. Unmarked numbers belong to inactive results. Active and inactive are the calls of the source. Calls come from the whole dose curve; as a rule, active = well fitted cell-killing curve with a large enough effect; inconclusive = small, poorly fitted or top-dose-only effect; inactive = flat fitted curve, though single readings scatter.

Test: qHTS of pediatric cancer cell lines to identify multiple opportunities for drug repurposing: Primary screen for control Hh wild type fibroblast cells (AID 1347106);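 note: a drop in luminescence marks cytotoxicity and a rise apparent proliferation; nearly all actives have a fitted effect of over 55% in size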
Conditions: Hh wild-type fibroblast viability, CellTiter-Glo luminescence, 48 h; series mostly up to 46 µM
From the text: Drug repurposing or repositioning has been offered as a strategy for drug development in oncology programs. This approach has special potential for childhood cancers and other rare or orphan diseases, where the expected return on new drug development has been a disincentive to pharmaceuticals.
In this project we exploit the poly-pharmacology of drugs to discover new indications via phenotypic screening of a panel of 19 well-characterized cell lines derived from solid tumors seen in children and adolescents. The goal is to identify approved drugs with previously unrecognized anticancer properties that has the potential to reveal new mechanisms and biological processes involved in carcinogenesis or drug resistance. We employed a titration-based paradigm (quantitative high-throughput screening or qHTS), where all compounds were tested at multiple concentrations for their effect on cell viability. Concentration-response curves (CRCs) were derived directly from the primary screen, and both potency and efficacy values were used to identify compounds with robust bioactivity profiles. We screened the NIH Chemical Genomics Center (NCGC) Pharmaceutical Collection (NPC) and Mechanism Interrogation Plate (MIPE) small molecule collections of approved and investigational compounds against these cell lines; and measured metabolically active cells after 48 hours of compound treatment as a proxy for cell viability.
Assay Submitter: Nathalia J. Martinez, National Center for Advancing Translational Sciences, National Institutes of Health, Rockville, MD, USA; email: natalia.martinez@nih.gov
[1] Shen, M et al. Quantitative high-throughput phenotypic screening of pediatric cancer cell lines identifies multiple opportunities for drug repurposing. Oncotarget 2017 Dec 19;9(4):4758-4772. PMID 29435139.
The cells were obtained from University of North Carolina (UNC), Pediatric Preclinical Testing Program (PPT), and Coriell Institute (CI).
qHTS cell viability assay:
Cells were assayed in growth media at a density of 500-1,000 cells/well. Five microliters of cells were dispensed into 1,536-well, white, solid-bottom, TC-treated plates (Greiner Bio One) using a multidrop dispenser and incubated at 37 degrees C, 5% CO2, under a humidified atmosphere for 5 hours. Twenty-three nanoliters of compounds and controls (neutral control DMSO or positive control bortezomib at final concentration of 2.3 µM) were subsequently transferred by Kalypsys pintool. For primary screens, the MIPE collection was tested at 11-point dilutions (final concentrations range from 0.78 nM to 46 µM) and the NPC collection at 8-point dilutions (final concentrations range from 0.59 nM to 46 µM). Compounds tested in follow-up screens were assayed at 11-point dilutions. Cells were incubated for 48 hours, followed by addition of 3 µL of CellTiter-Glo (Promega). After a 15 min incubation at room temperature, samples were analyzed for luminescence intensity using a ViewLux High-throughput CCD imager equipped with clear filters.
% is set by controls: 0 for no effect and ±100 for the full control effect.

| SMILES | outcome | activity change, negative = cytotoxic |
| --- | --- | --- |
| CN(C)CCOC(C)(c1ccccc1)c1ccccn1 (stereo not given) | inactive | – |
| CNC(=O)Oc1ccc2c(c1)[C@]1(C)CCN(C)[C@@H]1N2C | inactive | – |
| COc1ccc2[nH]c(S(=O)Cc3ncc(C)c(OC)c3C)nc2n1 (stereo not given) | inactive | – |
| CCCCCCCCCCCCCCCCCCOCC(O)CO (stereo not given) | inactive | – |
| Nc1ccc(S(=O)(=O)Nc2ccccc2)cc1 | inactive | – |
| O=c1cc[nH]c(=O)[nH]1 | inactive | – |
| CN1CCN(C2Cc3ccccc3Sc3ccc(Cl)cc32)CC1 (stereo not given) | inactive | – |
| CCCCCCCCCCCCOS(=O)(=O)O | inactive | – |
| CCN(CC)CCSC(=O)C(c1ccccc1)c1ccccc1 | inactive | – |
| NC(=O)c1ncn([C@@H]2O[C@H](CO)[C@@H](O)[C@H]2O)c1N | inactive | – |
| Cc1cccc(Nc2cc(Cl)nc(SCC(=O)O)n2)c1C | inactive | – |
| C/C(=C(\CCOP(=O)(O)O)SC(=O)c1ccccc1)N(C=O)Cc1cnc(C)nc1N | – | 4.64% [at 4.84 µM] |
| C[C@@H]1C[C@H]2[C@@H]3C[C@H](F)C4=CC(=O)C=C[C@]4(C)[C@@]3(F)[C@@H](O)C[C@]2(C)[C@@]1(O)C(=O)CO | inactive | – |
| C=Cc1c(C)c2cc3[nH]c(cc4nc(cc5nc(cc1[nH]2)C(C)=C5CCC(=O)O)C(CCC(=O)O)=C4C)c(C)c3C=C | inactive | – |
| Nc1cc(=O)[nH]c(N)n1 | inactive | – |
| CCCCN1CCCC[C@H]1C(=O)Nc1c(C)cccc1C | inactive | – |
| N[C@H](C(=O)O)c1ccc(O)cc1 | inactive | – |
| CCC(=O)c1ccc(O)cc1 | inactive | – |
| CN(N=O)C(=O)N[C@@H]1[C@@H](O)[C@H](O)[C@@H](CO)O[C@@H]1O | inactive | – |
| O=C(O)c1ccccn1 | inactive | – |

| SMILES | outcome | activity change, negative = cytotoxic |
| --- | --- | --- |
| CC1CC(OC(=O)C(O)c2ccccc2)CC(C)(C)N1C (stereo not given) | inactive | – |
| CCN(CC)C(C)CN1c2ccccc2Sc2ccccc21 (stereo not given) | inactive | – |
| CC1(C)[C@@H]2CC[C@@]1(C)C(=O)C2 | inactive | – |
| O=c1[nH]cnc2c1ncn2[C@@H]1O[C@H](CO)[C@@H](O)[C@H]1O | inactive | – |
| N[C@@H](CSSC[C@H](N)C(=O)O)C(=O)O | – | 21.8% [at 0.597 µM] |
| CNCCC(Oc1ccc(C(F)(F)F)cc1)c1ccccc1 (stereo not given) | inactive | – |
| O=C1Nc2ccc(Cl)cc2[C@@](C#CC2CC2)(C(F)(F)F)O1 | inactive | – |
| O=C1NC(=O)[C@@]2(CCOc3ccc(F)cc32)N1 | inactive | – |
| NC(=O)NC(=O)Cc1ccccc1 | inactive | – |
| O=C(O)[C@@H]1CSCN1 | inactive | – |
| CC(C)(C)NCC(O)COc1ccc(NC(=O)NC2CCCCC2)cc1 (stereo not given) | inactive | – |
| CN(C)CCCO[C@@H]1[C@H]2OC(C)(C)O[C@H]2O[C@@H]1C(O)CO (stereo not given in full) | inactive | – |
| CCCc1c(OCCCCc2nn[nH]n2)ccc(C(C)=O)c1O | inactive | – |
| N[C@@H](CSCCCO)C(=O)O | inactive | – |
| CCCCOc1cc(C(=O)OCCN(CC)CC)ccc1N | inactive | – |
| OCC(CO)N[C@H]1C[C@](O)(CO)[C@@H](O)[C@H](O)[C@H]1O | inactive | – |
| O=c1[nH]c(=O)c2[nH]c(=O)[nH]c2[nH]1 | – | 8.6% [at 9.22 µM] |
| CSc1ccc2c(c1)C(N1CCN(C)CC1)Cc1ccccc1S2 (stereo not given) | inactive | – |
| O=S(=O)(O)c1cc(I)c(O)c2ncccc12 | inactive | – |
| CCCCOC(=O)c1ccc(O)cc1 | inactive | – |
